Compounds with a hit are over-represented: about 2.3% of the library has one in this group of screens.
KLK7 zymogen act – proKLK7 zymogen activators, primary screen, biochemical, fluorescence intensity; Kallikrein-7 (Homo sapiens), P49862; purified proKLK7, EDANS-DABCYL substrate fluorescence; 100% is mature enzyme control, 0% vehicle; activation, % at 7 µM; 0.9% of 370,000 active;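 active = activation above the mean of all tested compounds plus 3 SD, computed per campaign excluding outliers beyond control limits, cut at about 13% in these data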
ADAM10 inh – human ADAM10 inhibitors, primary screen, biochemical, QFRET, HTS; Disintegrin and metalloproteinase domain-containing protein 10 (Homo sapiens), O14672; recombinant ADAM10, EDANS/DABCYL FRET peptide cleavage, 3 h; inhibition, % at 7 µM; 0.62% of 370,000 active;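 active = inhibition above a per-campaign cutoff equal to the mean of compounds falling between control-based bounds plus 3 SD, cut at about 20% in these data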
Target sequence (O14672 214-748 limits assumed): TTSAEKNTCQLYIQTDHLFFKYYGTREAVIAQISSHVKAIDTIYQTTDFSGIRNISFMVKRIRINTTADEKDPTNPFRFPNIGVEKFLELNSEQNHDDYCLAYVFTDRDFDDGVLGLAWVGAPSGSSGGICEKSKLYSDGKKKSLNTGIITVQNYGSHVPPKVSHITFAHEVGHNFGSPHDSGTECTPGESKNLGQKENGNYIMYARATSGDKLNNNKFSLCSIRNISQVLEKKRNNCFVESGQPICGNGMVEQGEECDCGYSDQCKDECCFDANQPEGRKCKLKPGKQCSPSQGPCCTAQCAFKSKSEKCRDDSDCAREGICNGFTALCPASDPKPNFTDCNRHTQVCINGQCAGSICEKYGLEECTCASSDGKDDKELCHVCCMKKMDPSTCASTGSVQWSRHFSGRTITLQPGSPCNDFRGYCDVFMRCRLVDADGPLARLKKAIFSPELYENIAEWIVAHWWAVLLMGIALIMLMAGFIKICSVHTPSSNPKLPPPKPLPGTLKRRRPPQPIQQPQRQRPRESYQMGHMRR
V-ATPase pH – regulators of yeast V-ATPase proton pumping, primary screen, pHLuorin cytosolic pH fluorescence | response, % at 10 µM | 0.37% of 350,000 active | S. cerevisiae; in the data active = response mostly above about 7.3%, no sharp cut-off; inactive = mostly below about 5.4%; also: actives read high
ADAM17 inh – ADAM17 inhibitors, primary screen, biochemical, QFRET | inhibition, % at 6.95 µM | 0.83% of 370,000 active | recombinant ADAM17, EDANS/DABCYL FRET peptide cleavage | Disintegrin and metalloproteinase domain-containing protein 17 (Homo sapiens), P78536 | AID 720648, 2013;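 active = inhibition above the mean of compounds lying between control limits plus 3 SD, set per campaign, cut at about 8.5% in these data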
KLK7 act conf – proKLK7 zymogen activators, confirmation, biochemical, fluorescence intensity, triplicate; purified proKLK7, EDANS-DABCYL substrate fluorescence; scaled: vehicle 0, mature enzyme 100; 68% of 3,200 active; activation, % at 7 µM; shares compounds with KLK7 zymogen act;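 active = activation, as change over the incubation, above the mean of all tested compounds plus 3 SD, cut at about 13% in these data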
EDANS interfere – EDANS-DABCYL substrate optical interference, artefact control for kallikrein-7 zymogen activator project, biochemical, fluorescence intensity, high throughput. shares compounds with KLK7 zymogen act. no enzyme, 4 h; solvent 0%, active enzyme control 100%. activation, % at 7 µM. 80% of 3,200 active;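 active = activation above the all-compound mean plus 3 SD, ignoring values outside control-based bounds, cut at about 4.8% in these data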;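 also: value is the 4 h activation minus the activation read at time zero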
Large screens that a line does not name were inactive (follow-up assays come after a bar, where shown); ! = a repeat was not active.

CCOC(=O)NN1C(=O)c2ccccc2NC1c1ccc(N(C)C)cc1 (stereo not given)	none
CC1CCCCN1C(=O)c1cc2c(=O)n3ccccc3nc2s1 (stereo not given)	KLK7 zymogen act 31.6 | KLK7 act conf 39.6 | EDANS interfere 39.7
Cc1ccc(O)c(C(=O)C=Cc2ccccc2)c1	KLK7 zymogen act 13.3 | KLK7 act conf 34.1 | EDANS interfere 34.4
CCOC(=O)c1ccc(-c2ccc(C=O)o2)cc1	none
CCCCCCCCN1C(=O)[C@@H](CC(=O)N2CCCC2)C[C@@]2(C(=O)OC)C1=C[C@H](C(C)C)O[C@@H]2C1CC1	none (no result: V-ATPase pH)
CCOC(=O)CC1(C)NC(=O)c2c(C)sc(C(=O)OCC)c2N1 (stereo not given)	KLK7 zymogen act 13 | KLK7 act conf inactive | EDANS interfere inactive
COc1ccc(CN(C)C(=O)c2ccc(OCC(=O)Nc3cccc(C(F)(F)F)c3)c(OC)c2)c(OC)c1	none
COc1ccc2c(c1)CCc1cc(C(=O)O)sc1-2	KLK7 zymogen act 55.6 | KLK7 act conf 59.0 | EDANS interfere 67.5
CCOc1ccc(/C=C2\NCCc3cc(OCC)c(OCC)cc32)cc1OCC	none (no result: V-ATPase pH)
O=c1oc2c(CN3CCOCC3)c(O)c(Cl)cc2c2c1CCCC2	KLK7 zymogen act 53 | KLK7 act conf 66 | EDANS interfere 67
COc1ccc(C2NCCc3cc(OC)c(OC)cc32)cc1OC (stereo not given)	none
Cc1noc(/C=C/N(C)C)c1S(=O)(=O)N1CCCC(C(=O)NCc2cccs2)C1 (stereo not given)	none
COc1cc2c[n+](C)c3c4ccccc4ccc3c2cc1OC	KLK7 zymogen act 26.2 | KLK7 act conf inactive | EDANS interfere 16.0
CC1(C)CC(=O)N(CC(=O)N2CCN(Cc3ccc4c(c3)OCO4)CC2)c2ccccc2S1(=O)=O	none (no result: V-ATPase pH)
COc1ccc2cc(-c3ccccc3)c(=O)oc2c1	KLK7 zymogen act 23.2 | KLK7 act conf 81.6 | EDANS interfere 74.0
COC(=O)[C@]12C[C@H](CC(=O)NCc3ccc(C)o3)C(=O)N(Cc3cccc4ccccc34)C1=C[C@H](COCc1ccccc1)O[C@@H]2C	none (no result: V-ATPase pH)
CCSc1nc2c(c(=O)[nH]1)C(c1ccc(C)cc1)C1=C(CCCC1=O)N2 (stereo not given)	KLK7 zymogen act 17 | KLK7 act conf inactive | EDANS interfere inactive
COc1ccc(/C=N/NC(=O)c2cc(-c3ccccc3)nc3ccccc23)c(OC)c1	KLK7 zymogen act 275 | KLK7 act conf 171 | EDANS interfere 220
COc1ccc(-c2cc(C(=O)OCC(=O)N(C)C)c3ccccc3n2)cc1	KLK7 zymogen act 50 | KLK7 act conf 39 | EDANS interfere 43
Cc1ccc2nc(-c3ccc(NC(=O)Cc4cccs4)cc3)[nH]c2c1	KLK7 zymogen act 52 | KLK7 act conf inactive | EDANS interfere inactive
Cc1cc(=O)oc2cc(OC(=O)c3ccco3)ccc12	KLK7 zymogen act 459 | KLK7 act conf 729 | EDANS interfere 769
Cc1nnc(-n2cccc2)s1	none (no result: V-ATPase pH)
CCNC(=O)/C(C#N)=C/c1c(N2CCN(c3ccccc3)CC2)nc2c(C)cccn2c1=O	none
Cn1c(=O)oc2cc(S(=O)(=O)N3CCN(C(=O)C4CCCO4)CC3)ccc21 (stereo not given)	none (no result: V-ATPase pH)
CC1(C)Cc2c(sc(NC(=O)c3ccc(C(=O)c4ccccc4)cc3)c2C#N)C(C)(C)N1	KLK7 zymogen act 15.0 | KLK7 act conf inactive | EDANS interfere 14.8
C=C(C)Cn1c2ccc(NC(=O)NCc3ccc(F)cc3)cc2c(=O)n1C	KLK7 zymogen act 30 (no result: V-ATPase pH) | KLK7 act conf inactive | EDANS interfere 15
COc1ccc(C(=O)C(=O)N2CCN(C(=O)c3ccccc3C(F)(F)F)CC2)cc1OC	none (no result: V-ATPase pH)
C=CCO[C@H]1CN(C(=O)OC)[C@@H]2C[C@H]1Oc1ccccc12	none (no result: V-ATPase pH)
Cc1ccc(S(=O)(=O)N2CCCC2C(=O)N2CCN(c3ccccc3)CC2)cc1C (stereo not given)	none (no result: V-ATPase pH)
Cc1ccc(C=Nn2c(-c3n[nH]c4c3CCC4)n[nH]c2=S)s1	none (no result: V-ATPase pH)
O=C1/C(=C/c2cccc(F)c2)Oc2cc(O)ccc21	KLK7 zymogen act 20.5 | KLK7 act conf 55.9 | EDANS interfere 78.6
Cc1sc2nc(COC(=O)CNC(=O)c3cc(F)ccc3F)[nH]c(=O)c2c1C	none (no result: V-ATPase pH)
CC(C)c1[nH]nc2c1C(c1ccc3c(c1)OCO3)NC2=O (stereo not given)	none (no result: V-ATPase pH)

Screening data (PubChem)
